The supplement of paper PMC4466140

Each binder was assayed against AgAbp1 (assay: SPOT peptide array binding signal intensity (averaged, normalized) (arbitrary units (background-subtracted, floor 0; scale differs between SH3 domains)); higher = stronger binding of the SH3 domain to the peptide).
Outline: (§1)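 Four yeast species supplied the SH3 domains, which were expressed as GST fusions in E. coli BL21(DE3) and purified on glutathione Sepharose. Incubation with cellulose membranes carrying synthetic 15-mer peptides, cysteines exchanged for serines, ran overnight at 4°C at 10 μg/ml in TBS-based blocking buffer. Binding signal is reported as normalized, background-subtracted spot intensity averaged over replicates, in arbitrary units not shared between domains.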

Row | Binder | SPOT peptide array binding signal intensity
1 | RKLRTVPGVPLIHLT | 13

These binders were tested against AgBbc1 in the same assay as above.
Outline: as §1

Row | Binder | SPOT peptide array binding signal intensity
2 | RKLRTVPGVPLIHLT | 40.8

Each binder was assayed against AgBem1-D1 in the same assay as above.
Outline: as §1

Row | Binder | SPOT peptide array binding signal intensity
3 | RKLRTVPGVPLIHLT | 41

What follows are binders tested against AgBzz1-D1 in the same assay as above.
Outline: as §1

Row | Binder | SPOT peptide array binding signal intensity
4 | RKLRTVPGVPLIHLT | 8

What follows are binders tested against AgBzz1-D2 in the same assay as above.
Outline: as §1

Row | Binder | SPOT peptide array binding signal intensity
5 | RKLRTVPGVPLIHLT | 16

These binders were tested against AgCyk3 in the same assay as above.
Outline: as §1

Row | Binder | SPOT peptide array binding signal intensity
6 | RKLRTVPGVPLIHLT | 0.5

Each binder was assayed against AgFus1 in the same assay as above.
Outline: as §1

Row | Binder | SPOT peptide array binding signal intensity
7 | RKLRTVPGVPLIHLT | 53.5

What follows are binders tested against AgHof1 in the same assay as above.
Outline: as §1

Row | Binder | SPOT peptide array binding signal intensity
8 | RKLRTVPGVPLIHLT | 34.5

What follows are binders tested against AgHse1 in the same assay as above.
Outline: as §1

Row | Binder | SPOT peptide array binding signal intensity
9 | RKLRTVPGVPLIHLT | 19.5

Each binder was assayed against AgLsb1 in the same assay as above.
Outline: as §1

Row | Binder | SPOT peptide array binding signal intensity
10 | RKLRTVPGVPLIHLT | 2

What follows are binders tested against AgLsb4 in the same assay as above.
Outline: as §1

Row | Binder | SPOT peptide array binding signal intensity
11 | RKLRTVPGVPLIHLT | 18

What follows are binders tested against AgMyo5 in the same assay as above.
Outline: as §1

Row | Binder | SPOT peptide array binding signal intensity
12 | RKLRTVPGVPLIHLT | ≤ 0

These binders were tested against AgNbp2 in the same assay as above.
Outline: as §1

Row | Binder | SPOT peptide array binding signal intensity
13 | RKLRTVPGVPLIHLT | 934

These binders were tested against AgRvs167 in the same assay as above.
Outline: as §1

Row | Binder | SPOT peptide array binding signal intensity
14 | RKLRTVPGVPLIHLT | 2

Each binder was assayed against AgSho1 in the same assay as above.
Outline: as §1

Row | Binder | SPOT peptide array binding signal intensity
15 | RKLRTVPGVPLIHLT | ≤ 0

Each binder was assayed against AgSla1-D1-D2 in the same assay as above.
Outline: as §1

Row | Binder | SPOT peptide array binding signal intensity
16 | RKLRTVPGVPLIHLT | ≤ 0

These binders were tested against AgSla1-D3 in the same assay as above.
Outline: as §1

Row | Binder | SPOT peptide array binding signal intensity
17 | RKLRTVPGVPLIHLT | 0.25

What follows are binders tested against CaAbp1-D1 in the same assay as above.
Outline: as §1

Row | Binder | SPOT peptide array binding signal intensity
18 | RKLRTVPGVPLIHLT | 224

What follows are binders tested against CaAbp1-D2 in the same assay as above.
Outline: as §1

Row | Binder | SPOT peptide array binding signal intensity
19 | RKLRTVPGVPLIHLT | 83

What follows are binders tested against CaBbc1 in the same assay as above.
Outline: as §1

Row | Binder | SPOT peptide array binding signal intensity
20 | RKLRTVPGVPLIHLT | 171

Each binder was assayed against CaBem1-D1 in the same assay as above.
Outline: as §1

Row | Binder | SPOT peptide array binding signal intensity
21 | RKLRTVPGVPLIHLT | 1

The binders below were run against CaBzz1-D1 in the same assay as above.
Outline: as §1

Row | Binder | SPOT peptide array binding signal intensity
22 | RKLRTVPGVPLIHLT | 104

What follows are binders tested against CaBzz1-D2 in the same assay as above.
Outline: as §1

Row | Binder | SPOT peptide array binding signal intensity
23 | RKLRTVPGVPLIHLT | 90

What follows are binders tested against CaCyk3 in the same assay as above.
Outline: as §1

Row | Binder | SPOT peptide array binding signal intensity
24 | RKLRTVPGVPLIHLT | 17

The binders below were run against CaFus1 in the same assay as above.
Outline: as §1

Row | Binder | SPOT peptide array binding signal intensity
25 | RKLRTVPGVPLIHLT | 147

The binders below were run against CaHof1 in the same assay as above.
Outline: as §1

Row | Binder | SPOT peptide array binding signal intensity
26 | RKLRTVPGVPLIHLT | 0.5

These binders were tested against CaHse1 in the same assay as above.
Outline: as §1

Row | Binder | SPOT peptide array binding signal intensity
27 | RKLRTVPGVPLIHLT | 1.25

The binders below were run against CaLsb1 in the same assay as above.
Outline: as §1

Row | Binder | SPOT peptide array binding signal intensity
28 | RKLRTVPGVPLIHLT | ≤ 0

These binders were tested against CaLsb4 in the same assay as above.
Outline: as §1

Row | Binder | SPOT peptide array binding signal intensity
29 | RKLRTVPGVPLIHLT | 73

Each binder was assayed against CaMyo5 in the same assay as above.
Outline: as §1

Row | Binder | SPOT peptide array binding signal intensity
30 | RKLRTVPGVPLIHLT | 0.25

What follows are binders tested against CaNbp2 in the same assay as above.
Outline: as §1

Row | Binder | SPOT peptide array binding signal intensity
31 | RKLRTVPGVPLIHLT | 281

What follows are binders tested against CaRvs167 in the same assay as above.
Outline: as §1

Row | Binder | SPOT peptide array binding signal intensity
32 | RKLRTVPGVPLIHLT | 24.3

What follows are binders tested against CaRvs167-3 in the same assay as above.
Outline: as §1

Row | Binder | SPOT peptide array binding signal intensity
33 | RKLRTVPGVPLIHLT | 7.25

The binders below were run against CaSho1 in the same assay as above.
Outline: as §1

Row | Binder | SPOT peptide array binding signal intensity
34 | RKLRTVPGVPLIHLT | 3.5

What follows are binders tested against CaSla1-D1-D2 in the same assay as above.
Outline: as §1

Row | Binder | SPOT peptide array binding signal intensity
35 | RKLRTVPGVPLIHLT | 20

What follows are binders tested against CaSla1-D3 in the same assay as above.
Outline: as §1

Row | Binder | SPOT peptide array binding signal intensity
36 | RKLRTVPGVPLIHLT | ≤ 0

These binders were tested against ScAbp1 in the same assay as above.
Outline: as §1

Row | Binder | SPOT peptide array binding signal intensity
37 | RKLRTVPGVPLIHLT | 14

What follows are binders tested against ScBbc1 in the same assay as above.
Outline: as §1

Row | Binder | SPOT peptide array binding signal intensity
38 | RKLRTVPGVPLIHLT | 21

These binders were tested against ScBem1-D1 in the same assay as above.
Outline: as §1

Row | Binder | SPOT peptide array binding signal intensity
39 | RKLRTVPGVPLIHLT | 27.5

Each binder was assayed against ScBzz1-D1 in the same assay as above.
Outline: as §1

Row | Binder | SPOT peptide array binding signal intensity
40 | RKLRTVPGVPLIHLT | 10

What follows are binders tested against ScBzz1-D2 in the same assay as above.
Outline: as §1

Row | Binder | SPOT peptide array binding signal intensity
41 | RKLRTVPGVPLIHLT | 1.5

These binders were tested against ScCyk3 in the same assay as above.
Outline: as §1

Row | Binder | SPOT peptide array binding signal intensity
42 | RKLRTVPGVPLIHLT | 9

Each binder was assayed against ScFus1 in the same assay as above.
Outline: as §1

Row | Binder | SPOT peptide array binding signal intensity
43 | RKLRTVPGVPLIHLT | 37

These binders were tested against ScHof1 in the same assay as above.
Outline: as §1

Row | Binder | SPOT peptide array binding signal intensity
44 | RKLRTVPGVPLIHLT | 1

These binders were tested against ScHse1 in the same assay as above.
Outline: as §1

Row | Binder | SPOT peptide array binding signal intensity
45 | RKLRTVPGVPLIHLT | 178

What follows are binders tested against ScLsb1 in the same assay as above.
Outline: as §1

Row | Binder | SPOT peptide array binding signal intensity
46 | RKLRTVPGVPLIHLT | 1.5

Each binder was assayed against ScLsb2 in the same assay as above.
Outline: as §1

Row | Binder | SPOT peptide array binding signal intensity
47 | RKLRTVPGVPLIHLT | 2

What follows are binders tested against ScLsb3 in the same assay as above.
Outline: as §1

Row | Binder | SPOT peptide array binding signal intensity
48 | RKLRTVPGVPLIHLT | 1030

The binders below were run against ScLsb4 in the same assay as above.
Outline: as §1

Row | Binder | SPOT peptide array binding signal intensity
49 | RKLRTVPGVPLIHLT | 22

These binders were tested against ScMyo3 in the same assay as above.
Outline: as §1

Row | Binder | SPOT peptide array binding signal intensity
50 | RKLRTVPGVPLIHLT | ≤ 0

What follows are binders tested against ScMyo5 in the same assay as above.
Outline: as §1

Row | Binder | SPOT peptide array binding signal intensity
51 | RKLRTVPGVPLIHLT | 2

What follows are binders tested against ScNbp2 in the same assay as above.
Outline: as §1

Row | Binder | SPOT peptide array binding signal intensity
52 | RKLRTVPGVPLIHLT | 1190

Each binder was assayed against ScPex13 in the same assay as above.
Outline: as §1

Row | Binder | SPOT peptide array binding signal intensity
53 | RKLRTVPGVPLIHLT | 59.5

What follows are binders tested against ScRvs167 in the same assay as above.
Outline: as §1

Row | Binder | SPOT peptide array binding signal intensity
54 | RKLRTVPGVPLIHLT | 1390

These binders were tested against ScSho1 in the same assay as above.
Outline: as §1

Row | Binder | SPOT peptide array binding signal intensity
55 | RKLRTVPGVPLIHLT | 110

The binders below were run against ScSla1-D1-D2 in the same assay as above.
Outline: as §1

Row | Binder | SPOT peptide array binding signal intensity
56 | RKLRTVPGVPLIHLT | 73

What follows are binders tested against ScSla1-D3 in the same assay as above.
Outline: as §1

Row | Binder | SPOT peptide array binding signal intensity
57 | RKLRTVPGVPLIHLT | 23.5

These binders were tested against SpAbp1-D1 in the same assay as above.
Outline: as §1

Row | Binder | SPOT peptide array binding signal intensity
58 | RKLRTVPGVPLIHLT | 17.5

These binders were tested against SpBbc1 in the same assay as above.
Outline: as §1

Row | Binder | SPOT peptide array binding signal intensity
59 | RKLRTVPGVPLIHLT | ≤ 0

Each binder was assayed against SpBzz1-D1 in the same assay as above.
Outline: as §1

Row | Binder | SPOT peptide array binding signal intensity
60 | RKLRTVPGVPLIHLT | 71.5

These binders were tested against SpBzz1-D2 in the same assay as above.
Outline: as §1

Row | Binder | SPOT peptide array binding signal intensity
61 | RKLRTVPGVPLIHLT | ≤ 0

Each binder was assayed against SpCyk3 in the same assay as above.
Outline: as §1

Row | Binder | SPOT peptide array binding signal intensity
62 | RKLRTVPGVPLIHLT | ≤ 0

The binders below were run against SpHof1 in the same assay as above.
Outline: as §1

Row | Binder | SPOT peptide array binding signal intensity
63 | RKLRTVPGVPLIHLT | 22.8

The binders below were run against SpHof1-2 in the same assay as above.
Outline: as §1

Row | Binder | SPOT peptide array binding signal intensity
64 | RKLRTVPGVPLIHLT | 2

These binders were tested against SpHof1-3 in the same assay as above.
Outline: as §1

Row | Binder | SPOT peptide array binding signal intensity
65 | RKLRTVPGVPLIHLT | 229

These binders were tested against SpHse1 in the same assay as above.
Outline: as §1

Row | Binder | SPOT peptide array binding signal intensity
66 | RKLRTVPGVPLIHLT | 68.8

The binders below were run against SpLsb1 in the same assay as above.
Outline: as §1

Row | Binder | SPOT peptide array binding signal intensity
67 | RKLRTVPGVPLIHLT | 3.25

These binders were tested against SpLsb4 in the same assay as above.
Outline: as §1

Row | Binder | SPOT peptide array binding signal intensity
68 | RKLRTVPGVPLIHLT | 369

The binders below were run against SpMyo1 in the same assay as above.
Outline: as §1

Row | Binder | SPOT peptide array binding signal intensity
69 | RKLRTVPGVPLIHLT | 2.75

These binders were tested against SpNbp2 in the same assay as above.
Outline: as §1

Row | Binder | SPOT peptide array binding signal intensity
70 | RKLRTVPGVPLIHLT | 7.5

What follows are binders tested against SpPex13 in the same assay as above.
Outline: as §1

Row | Binder | SPOT peptide array binding signal intensity
71 | RKLRTVPGVPLIHLT | ≤ 0

Each binder was assayed against SpRvs167 in the same assay as above.
Outline: as §1

Row | Binder | SPOT peptide array binding signal intensity
72 | RKLRTVPGVPLIHLT | 616

The binders below were run against SpSla1-D1-D2 in the same assay as above.
Outline: as §1

Row | Binder | SPOT peptide array binding signal intensity
73 | RKLRTVPGVPLIHLT | 1

What follows are binders tested against SpSla1-D3 in the same assay as above.
Outline: as §1

Row | Binder | SPOT peptide array binding signal intensity
74 | RKLRTVPGVPLIHLT | ≤ 0
